Sampled rows, rich in hits. Any-hit rate of the full collection: about 3.8%.
TGFb inhibitor = inhibitors of TGF-b signaling | HepG2 CAGA-GFP TGF-b/SMAD3 reporter, GFP fluorescence, 18 h; TGF-beta stimulated, 500 pg/mL final | Potency, µM (titrated, usually from 46.1 µM), for the others: at the highest dose activity, negative = inhibition, most hits filed as inhibitors | 410,000 tested, 1.2% active; note: % is set by controls: 0 for no effect and ±100 for the full control effect; nearly all actives have a fitted effect of over 65% in size
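GFP signal (ex488/em500-530) from TGF-beta-stimulated HEPG2 CAGA-GFP cells, 500 pg/mL final, 18 h at 37 degrees C in DMEM plus 1% FBS, normalized to unstimulated and DMSO-stimulated controls.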
HT1080 IDH1KD tx = HT-1080 IDH1 knockdown cell toxicity (counter line); HT-1080 IDH1 knockdown viability, ATP luminescence, 48 h; Potency, µM (doses to about 46.1 µM), for inactives: at the highest dose activity, negative = toxicity, usual class: cytotoxic; 360,000 tested, 2% active; AID 686971;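 note: 0% = DMSO wells and -100% = cell-free medium wells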
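After a 2 h attachment period, IDH1KD HT-1080 cells took pin-transferred compound for 48 h at 37 °C; ATP-based luminescence after 10 min room-temperature reagent incubation reported viability.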
HT1080NT lethal = kills 2HG-producing HT-1080-NT fibrosarcoma cells; 360,000 tested, 1.6% active; HT-1080-NT fibrosarcoma viability, CellTiter-Glo ATP luminescence, 48 h; Potency, µM (doses to about 46.1 µM), for inactives: at the top dose activity, negative = less viability, most hits filed as cytotoxic;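 note: NT is the 2HG producing partner of a matched IDH1 knockdown line; 0% = DMSO-treated cells and -100% = media-only wells without cells; nearly all actives have a fitted effect of over 55% in size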
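HT-1080-NT fibrosarcoma cells (2HG-overproducing), 750 cells/well in RPMI with 5% FBS, dosed after 2 h and incubated 48 h at 37C. CellTiter-Glo luminescence normalized to DMSO and no-cell wells; concentration-response curves fitted and classed.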
ATXN viability = reduces viability in counter-screen for ATXN expression inhibitors | S2 cells (HEK-293 line with an ATXN2-luciferase reporter) viability, CellTiter-Fluor protease fluorescence, 24 h | Potency, µM (titrated, usually from 56.7 µM), hits mostly cytotoxic | 400,000 tested, 0.49% active | AID 651635; note: nearly all actives have a fitted effect of over 40% in size
HepG2 tox = kills HepG2 cells in TGF-b inhibitor counter-screen | HepG2 CAGA-GFP viability, ATP luminescence, 18 h | Potency, µM (top dose mostly 46.1 µM), inactives show at the top dose activity change, negative = cytotoxicity, actives largely listed as cytotoxic | 410,000 tested, 0.76% active | AID 588856
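CellTiter-Glo luminescence gave cytotoxicity after 18 hours at 37 degrees C. The cells were HepG2 CAGA-GFP in 1% FBS DMEM, stimulated with 500 pg/mL TGF-beta after compound addition. %Activity was normalised to no-cell wells (complete cell-killing) and DMSO (no toxicity), and curves were fitted and classified.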
ATXN2 expr inh = ATXN2 expression inhibition; HEK-293 ATXN2-luciferase reporter, luminescence, 24 h; 360,000 tested, 0.72% active; Potency, µM (doses to about 57 µM), for inactives: at the top dose activity change, negative = inhibition, most hits filed as inhibitors; AID 1745845; note: % is set by controls: 0 for no effect and ±100 for the full control effect; nearly all actives have a fitted effect of over 55% in size
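ATXN2-luciferase reporter cells (luciferase flanked by upstream and downstream ATXN2 gene portions) were treated 24 h at 37 °C with compounds at up to 57 uM. SteadyGlo luminescence gave expression; GF-AFC fluorescence gave viability.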
* = called active by the depositor; i = inactive; ? = inconclusive; . = not tested or not shown; ! = not active in a repeat; [ ] = dose if it differs, or a comment. Calls come from the whole dose curve; as a rule, active = well fitted curve in the direction sought with a large enough effect; inconclusive = small, poorly fitted or top-dose-only effect, or another doubt; inactive = no such curve, though single readings can be large; an effect the other way counts as inactive or inconclusive. Potency is the fitted concentration of half-maximal effect.

SMILES	TGFb inhibitor	HT1080 IDH1KD tx	HT1080NT lethal	ATXN viability	HepG2 tox	ATXN2 expr inh
Cc1onc(-c2ccccc2Cl)c1C(=O)Nc1nnc(Cc2ccc(Cl)cc2)s1	?	-21%	-23%	i	-15%	-1%
CCCCCCCCCCCCCCCC(=O)OC(C)C	.	.	.	i	.	13%
COc1ccccc1-c1cc(NC=O)c2ncc(-c3cccc(C(C)=O)c3)n2c1	-26%	?	?	?	-41%	?
COc1ccccc1C(=O)Nc1ccnn1C1CCN(Cc2cn(C)c3ccccc23)CC1	11µM*	?	?	?	-42%	.
NCCNc1ccc(C(=O)N2c3ccccc3Sc3ccccc32)cc1[N+](=O)[O-]	0%	16µM*	?	.	-64%	?
Oc1ccc(Nc2nc(NCC3CCCO3)c3ccccc3n2)cc1 (stereo not drawn)	-3%	?	21µM*	?	-41%	3%
CC1CCC(C(C)C)C(OC(=O)Cn2c(-c3ccccc3)[n+](C)c3ccccc32)C1 (stereo not drawn)	5.6µM*!	9.2µM*	?	?	-53%	?
CCOC(=O)c1c(NC(=O)COc2ccc(F)cc2)sc2c1CCC(C)C2 (stereo not drawn)	4%	.	.	i	-10%	-7%
O=C(OCc1ccco1)c1ccc2c(c1)N(Cc1cccc(F)c1)C(=O)c1ccccc1S2	8%	.	.	i	-10%	11%
CCOc1ccc(-n2c(-c3ccc(Cl)cc3)c[n+]3c2SCC3)cc1	0%	23µM*	-10%	i	-28%	?
O=C(NCc1ccc(F)cc1)c1c(O)nc2ccccn2c1=O	-4%	.	.	i	-15%	4%
CCC(C)NCCOc1ccc(C(C)(C)c2ccccc2)cc1 (stereo not drawn)	-3%	?	18µM*	?	-20%	-31%
Cc1cccc(C)c1NC(=O)c1nc(S(=O)(=O)Cc2ccccc2)ncc1Cl	11µM*	8.2µM*	16µM*	?	-178%	?
COc1cc(C)c(C(C)C)cc1S(=O)(=O)n1cnc(C)c1	?	9.2µM*	?	i	-11%	-8%
C=CCN1C(=O)/C(=C/C=C2/N(CC)c3ccc(S(=O)(=O)N(C)C)cc3N2CC)SC1=S	73%	-13%	-4%	0.89µM*	-12%	.
CCOc1ccc(NC(=O)CSc2nnc3c(n2)[nH]c2ccc(S(=O)(=O)N(C)C)cc23)cc1	.	-6%	-1%	.	.	.
Cc1ccc(Sc2ccc(N3CCC(C(=O)Nc4ccc(Cl)cc4)CC3)nn2)cc1	0%	.	.	i	-5%	-4%
Cc1cccc2sc(N(CCCN(C)C)C(=O)CCc3ccccc3)nc12	13µM*	0%	-28%	i	-110%	?
COc1ccc(Cl)cc1N=C1NC(=O)CC(C(=O)Nc2ccccc2C(F)(F)F)S1 (stereo not drawn)	-2%	.	.	i	-2%	-10%
Cc1cc(C(=O)Cn2ncc(Cl)c(Cl)c2=O)c(C)n1CC(F)(F)F	?	5.8µM*	8.2µM*	?	-42%	?
CN(C)c1ccc(CNC(=O)c2ccc(Cn3c(=O)c4cccn4c4cccnc43)cc2)cc1	-23%	.	.	.	-2%	.
Cc1oc(-c2cccc(NC(=O)c3ccccn3)c2)nc1CNC(=O)c1ccc(C(F)(F)F)cc1	.	.	.	i	.	.
O=C(C[n+]1cc(-c2ccc(Cl)cc2)n2c1CCC2)N1c2ccccc2Sc2ccccc21	-22%	-11%	-4%	i	-35%	21%
COc1cccc(-c2cnc3c(NC=O)cc(-c4ccc(N(C)C)cc4)cn23)c1	?	18µM*	?	.	-2%	-6%
CCOC(=O)c1ccc(NC(=O)c2nn(C)c3c2COc2ccccc2-3)cc1	-12%	.	.	.	4%	.
CN(C)CC(c1ccccc1)c1ccccc1	0%	10%	17%	i	-32%	-12%
CN1CCN(c2ncc3c(n2)CCN(Cc2cc(Br)cs2)C3)CC1	20%	.	.	?	-18%	-11%
